# High-throughput results from PubChem BioAssay.
# Most compounds without a hit are left out; they make up all but 21% or so of the library.
# NS1 function inh: blocks influenza NS1 protein function | Potency, µM (series often up to 46.1 µM), for inactives: at the highest dose activity, positive = more growth | hit rate 0.4% among 270,000 | AID 2326; calls by dose curve; further: potency means the concentration at half of the fitted maximal effect; actives are rising curves; nearly all actives have a fitted effect of over 50% in size
#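 Growth recovery, yeast-based: influenza A NS1 expressed in S. cerevisiae causes slow growth, and suppressors are detected by OD600. The parent strain without NS1 is used as positive control.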
# Pf growth 48h: P. falciparum growth inhibition at 48 hours (one generation). P. falciparum luciferase growth in erythrocytes, 48 h. Potency, µM (top dose mostly 28.7 µM), without a hit: at the top dose activity change, negative = inhibition, actives largely listed as inhibitors. hit rate 5.9% among 310,000; further: potency means the concentration at half of the fitted maximal effect; on the % scale 0 is the no-effect control and ±100 the full control effect
#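 Erythrocytes infected with P. falciparum carrying an integrated firefly luciferase reporter (2% hematocrit, 0.1% parasitemia final) were exposed to compounds in RPMI 1640 with 0.5% Albumax at 37 C, 5% CO2. Growth inhibition was scored as reduced luminescence.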
# Cycloheximide cs: counter-screen hit for Shiga toxin inhibitors, cycloheximide; cell reporter, cycloheximide protein synthesis inhibition counterscreen; max response, %; hit rate 12% among 300,000; in the data active means max response mostly above about 13%, no sharp cut-off; inactive means mostly below about 14%; further: read at 38.3 µM for the half of the compounds with a filed dose; 0% is about no effect
# Shiga inhibitor: Shiga toxin inhibition. Vero cells, Shiga toxin protein synthesis inhibition reporter. inhibition, % at 38.7 µM. hit rate 9.2% among 290,000. AID 2315; in the data active means inhibition mostly above about 28%, no sharp cut-off; inactive means mostly below about 43%; further: 0% is about no effect
# Giardia FBPA inh: Giardia lamblia aldolase inhibition; Potency, µM (top dose mostly 59.6 µM), for the others: top-dose activity, negative = inhibition, actives largely listed as inhibitors; hit rate 0.71% among 290,000; A8B2U2; purified Giardia FBPA; further: potency means the concentration at half of the fitted maximal effect; on the % scale 0 is the no-effect control and ±100 the full control effect; nearly all actives have a fitted effect of over 55% in size
# Target sequence (A8B2U2 whole entry, looked up): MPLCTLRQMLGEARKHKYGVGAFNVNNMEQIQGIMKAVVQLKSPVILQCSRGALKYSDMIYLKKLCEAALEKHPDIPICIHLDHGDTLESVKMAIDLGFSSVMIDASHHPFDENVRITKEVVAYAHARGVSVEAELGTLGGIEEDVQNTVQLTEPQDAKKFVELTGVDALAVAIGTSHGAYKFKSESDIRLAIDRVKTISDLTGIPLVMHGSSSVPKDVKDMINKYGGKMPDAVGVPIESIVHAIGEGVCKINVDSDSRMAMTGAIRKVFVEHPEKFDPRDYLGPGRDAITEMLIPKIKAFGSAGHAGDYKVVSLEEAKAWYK
#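 Giardia FBPA (40 nM reagent) was preincubated 10 min at RT with compound (up to 57.5 uM final), then substrate plus GAPDH/TPI/NAD/arsenate coupling system with diaphorase/resazurin was added; resorufin fluorescence (525/598 nm) was read after 20 min.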
# Pf growth 96h: P. falciparum growth inhibition at 96 hours | P. falciparum luciferase reporter growth, 96 h | Potency, µM (titrated, usually from 28.7 µM), without a hit: top-dose activity change, negative = inhibition, actives largely listed as inhibitors | hit rate 6.9% among 320,000; further: potency means the concentration at half of the fitted maximal effect; on the % scale 0 is the no-effect control and ±100 the full control effect
#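 Readout is luminescence from an integrated firefly luciferase in P. falciparum. Red cells, 2% hematocrit and 0.05% parasitemia final, were cultured with compound through two parasite generations (96 hours) at 37 C, 5% CO2.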
# * hit, by the source's call; ? = inconclusive; · = no result given; + = active, no number; [ ] = remark or other dose. Unless noted, the call rests on the fitted dose curve; in most records, active means well fitted curve in the direction sought with a large enough effect; inconclusive means small, poorly fitted or top-dose-only effect, or another doubt; inactive means no such curve, though single readings can be large; an effect the other way counts as inactive or inconclusive.
SMILES,NS1 function inh,Pf growth 48h,Cycloheximide cs,Shiga inhibitor,Giardia FBPA inh,Pf growth 96h
CCCCc1cc(=O)oc2cc(OCC(=O)NCc3ccccn3)c(Cl)cc12,2%,22%,-1,0,·,-26%
COC(=O)c1ccc(NC(=O)c2ccc(NC(=O)c3ccco3)cc2)cc1,7%,?,-2,-14,·,-7%
CCn1c(O)c(/C=N/N2CCOCC2)c(=O)n(CC)c1=S,-8%,-1%,1,-4,-7%,19%
CCCCN(C(=O)c1cccs1)C1CCS(=O)(=O)C1 (configuration not stated),·,-5%,·,·,·,8%
CCn1c(SC)nc2c(c1=O)SC(C)C2 (configuration not stated),-10%,?,-2,4,3%,2.3µM*
O=C(c1ccccc1)C1CN(Cc2ccccc2)CCC1(O)c1ccccc1 (configuration not stated),-4%,?,-3,3,1%,0%
COc1cccc(-c2nnc(SCC(=O)N(C(C)C)C(C)C)o2)c1,-39%,-30%,20,56*,8%,-27%
CN(C(=O)c1cnccn1)c1c(N)n(Cc2ccccc2)c(=O)[nH]c1=O,·,?,·,·,·,35%
Cc1cc(C(=O)Nc2ccc(S(=O)(=O)N3CCCC3)cc2)cs1,-25%,?,7,22,-13%,·
O=C(CCCn1c(=S)[nH]c2ccccc2c1=O)NC1CCCC1,3%,0%,-5,-20,-1%,0.52µM*
C/C(=N\NC(=S)NCC(C)(C)C)c1cc(F)cc(F)c1O,1%,0.29µM*,3,18,17%,?
O=C(NNC(=O)c1ccccc1F)c1cccc(Cl)c1,-14%,91%,22*,80*,0%,104%
Cc1ccccc1OCC(=O)OCC(=O)c1cc(C)n(C2CC2)c1C,·,16%,·,·,·,16%
CN1CCN(C(=O)CCc2nc3ccccc3c(=O)[nH]2)CC1,6%,·,-2,-2,0%,1%
O=C(Cn1cnc2ccccc2c1=O)c1ccc2ccccc2c1,-45%,71%,56*,68*,6%,29%
COc1ccc(C(CNC(=O)c2ccccc2C)N2CCCC2)cc1 (configuration not stated),-11%,·,5,12,0%,-18%
NNC(=O)C(=O)Nc1ccc(O)cc1,2%,0%,23*,71,-13%,37%
COCC(=O)N1CCC[C@@]2(CCN(C(c3ccccc3)c3ccccc3)C2)C1,·,·,·,·,7%,·
CCn1ncc(/C=N\NC(=O)c2ccc3c(c2)c(C)c(C)n3Cc2ccccc2)c1C,22%,·,-2,3,5%,?
O=C1CCCCN1CCC(=O)N1CCCC(N2CCN(c3cccc(Cl)c3)CC2)C1 (configuration not stated),4%,56%,24*,35*,·,-13%
N#Cc1c(NC(=O)CSc2ncn[nH]2)sc2c1CCCCC2,-35%,9.3µM*,-8,-35,8%,·
N#Cc1cc([N+](=O)[O-])ccc1N1CCN(c2ccccc2O)CC1,·,-23%,43*,71*,-12%,-57%
CCOC(=O)C1CCN(C(=O)c2sccc2Cl)CC1,2%,1%,-2,-6,7%,7%
O=C(CSc1ccc(Cl)cc1)N1CCOCC1,-1%,15%,29*,68*,5%,·
COc1ccc(C2Nc3ccccc3C(=O)N2c2ccccc2)cc1CSc1ccccn1 (configuration not stated),7%,?,8,2,10%,?
SMILES,NS1 function inh,Pf growth 48h,Cycloheximide cs,Shiga inhibitor,Giardia FBPA inh,Pf growth 96h
CC(=O)N1CCc2ccc(NC(=O)c3c(-c4c(Cl)cccc4Cl)noc3C)cc21,1%,?,2,-10,0%,-18%
CCOC(=O)c1ccc(NC(=O)C2CCN(S(=O)(=O)CC)CC2)cc1,1%,?,-1,-5,0%,?
CCOc1ccccc1NC(=O)CNC(=O)c1nn(-c2ccc(OC)c(OC)c2)c(=O)c2ccccc12,2%,13µM*,1,-4,-2%,?
COC(=O)c1cccc(NC(=O)c2onc3c2CCCC3)c1,-19%,292%,99*,+,-1%,336%
Cc1ccc(Nc2nc(-c3ccc(S(=O)(=O)N4CCCC4)cc3)cs2)cc1C,?,1.9µM*,-2,23,-13%,1.7µM*
COc1cc(NC(=S)NCc2cccnc2)c(OC)cc1Cl,·,5%,-2,-13,6%,12µM*
CC(C)Oc1ccc(CSc2ncn[nH]2)cc1,-4%,63%,32*,51*,-4%,59%
COc1ccc([C@H]2CC(=O)C=C(/C=C/c3ccc(C(F)(F)F)cc3)C2)cc1,·,?,·,·,·,28%
O=S(=O)(Nc1nc2ccccc2nc1N1CCN(c2ccccn2)CC1)c1ccc(Cl)cc1,-48%,43%,15*,38,15%,·
O=C(O)C1CC(=O)N(CCc2ccc(F)cc2)C1 (configuration not stated),15%,-2%,1,-3,7%,6%
O=C(NC(=S)NNC(=O)c1ccco1)c1ccc(Br)cc1,-89%,29%,13,23,27%,?
COc1ccccc1Nc1nnc(SCC(=O)N2CCCC2)s1,-5%,-13%,33*,86,0%,·
O=C(COC(=O)CC1Sc2ccccc2NC1=O)NCc1ccccc1 (configuration not stated),·,13µM*,·,·,·,?
COc1ccc(N2CC(C(=O)N[C@@H](C)C(=O)NCCc3ccccc3)CC2=O)cc1 (some centres not stated),11%,15%,-2,-3,-2%,24%
COc1ccc(CCNC(=O)CN2C(=O)COc3ccc(S(=O)(=O)N4CCCC4)cc32)c(OC)c1,-12%,-29%,2,-10,-8%,9.3µM*
CN(C)CCNC(=O)c1ccc2c(=O)n(Cc3ccc(Cl)cc3)c(=S)[nH]c2c1,0%,?,12,0,19%,22%
CC(C)c1ccc(/C=C2\SC(N3CCCC3)=NC2=O)cc1,-1%,?,0,7,1%,3.7µM*
CCn1cc(C(=O)N2CCN(c3ccc(OC)cc3)CC2)c(=O)c2cc(S(=O)(=O)N3CCOCC3)ccc21,-13%,5%,-6,-8,-7%,2%
CSC(=S)N(C)C1CCS(=O)(=O)C1 (configuration not stated),4%,18%,-1,24,4%,0%
COc1ccc(-c2cc(C)no2)cc1S(=O)(=O)Nc1cccc(CN2CCCC2)c1,10%,15µM*,8,-10,·,-10%
COc1ccc(S(=O)(=O)Nc2ccccc2OC)cc1C,-38%,-4%,-3,-8,2%,4%
O=C(Nc1cccc(NC(=O)c2ccccc2Cl)c1)c1ccco1,14%,11%,-1,-12,·,8%
O=C(NC(=S)Nc1cccnc1Cl)c1ccco1,·,144%,21*,55*,-17%,26%
COc1ccc(CN2CCN(C(=O)Cn3nc(C(=O)O)c4ccccc4c3=O)CC2)cc1F,-3%,10%,-1,-3,4%,14%
